{
  "source": "PubChem BioAssay (NCATS)",
  "note": "Records with an inconclusive call do not appear. A number with no mark means an inactive call. Activity calls are given as the source filed them. Calls come from the whole dose curve. % is set by controls: 0 for no effect and ±100 for the full control effect; potency is the fitted concentration of half-maximal effect.",
  "data": [
    {"assay": "Primary qHTS for inhibitors of MERS-S pseudo-typed particle cell entry (AID 1479149); note: nearly all actives have a fitted effect of over 60% in size", "conditions": "MERS-S pseudotyped particle entry, luciferase; series mostly up to 57.1 µM; activity change, negative = inhibition: at the top concentration", "units": {"activity change, negative = inhibition": "%"}, "values": [
      {"smiles": "CC(N)C12CC3CC(CC(C3)C1)C2", "note": "(stereo unspecified)", "activity change, negative = inhibition": -15.3},
      {"smiles": "Cc1ccccc1C(=O)Nc1ccc(C(=O)N2CCCC(O)c3cc(Cl)ccc32)c(C)c1", "note": "(stereo unspecified)", "outcome": "inactive"},
      {"smiles": "Oc1cc(Cl)ccc1Oc1ccc(Cl)cc1Cl", "outcome": "inactive"},
      {"smiles": "CC/C(=C(\\c1ccccc1)c1ccc(OCCN(C)C)cc1)c1ccccc1", "Potency": "7.08 µM (active)"},
      {"smiles": "CC(C)NC[C@@H](O)COc1ccc(CC(N)=O)cc1", "outcome": "inactive"},
      {"smiles": "O=C1Nc2ccc(Cl)cc2[C@@](C#CC2CC2)(C(F)(F)F)O1", "activity change, negative = inhibition": -15.9},
      {"smiles": "CCCN(CCc1cccs1)[C@H]1CCc2c(O)cccc2C1", "outcome": "inactive"},
      {"smiles": "CN(C/C=C/C#CC(C)(C)C)Cc1cccc2ccccc12", "activity change, negative = inhibition": 0.347},
      {"smiles": "CCCCc1oc2ccccc2c1C(=O)c1cc(I)c(OCCN(CC)CC)c(I)c1", "Potency": "10 µM (active)"}
    ]},
    {"assay": "Primary qHTS for Vero E6 cytotoxicity: counterscreen for inhibitors of SARS-S pseudo-typed particle cell entry (AID 1479150)", "conditions": "cell viability; series mostly up to 57.1 µM; activity change, negative = cytotoxicity: at the top concentration", "units": {"activity change, negative = cytotoxicity": "%"}, "values": [
      {"smiles": "CC(N)C12CC3CC(CC(C3)C1)C2", "note": "(stereo unspecified)", "activity change, negative = cytotoxicity": 2.32},
      {"smiles": "COc1cc2nc(N(C)CCCNC(=O)C3CCCO3)nc(N)c2cc1OC", "note": "(stereo unspecified)", "activity change, negative = cytotoxicity": -3.53},
      {"smiles": "CC(=O)O[C@]1(C(C)=O)CC[C@H]2[C@@H]3C=C(Cl)C4=CC(=O)[C@@H]5C[C@@H]5[C@]4(C)[C@H]3CC[C@@]21C", "outcome": "inactive"},
      {"smiles": "OC(CCN1CCCC1)(c1ccccc1)C1CCCCC1", "note": "(stereo unspecified)", "activity change, negative = cytotoxicity": -5.85},
      {"smiles": "O=C1CCc2cc(OCCCCc3nnnn3C3CCCCC3)ccc2N1", "activity change, negative = cytotoxicity": 3.08},
      {"smiles": "Cc1ccccc1C(=O)Nc1ccc(C(=O)N2CCCC(O)c3cc(Cl)ccc32)c(C)c1", "note": "(stereo unspecified)", "outcome": "inactive"},
      {"smiles": "Cc1ccccc1C(OCCN(C)C)c1ccccc1", "note": "(stereo unspecified)", "outcome": "inactive"},
      {"smiles": "Oc1cc(Cl)ccc1Oc1ccc(Cl)cc1Cl", "activity change, negative = cytotoxicity": -1.37},
      {"smiles": "COc1ccc(OC)c(C(O)CNC(=O)CN)c1", "note": "(stereo unspecified)", "activity change, negative = cytotoxicity": -9.84},
      {"smiles": "CO[C@@]12[C@H](COC(N)=O)C3=C(C(=O)C(C)=C(N)C3=O)N1C[C@@H]1N[C@@H]12", "activity change, negative = cytotoxicity": 4.01},
      {"smiles": "Cc1nc2n(c(=O)c1CCN1CCC(c3noc4cc(F)ccc34)CC1)CCCC2", "outcome": "inactive"},
      {"smiles": "COC(=O)C1=C(C)NC(C)=C(C(=O)OCCN(C)Cc2ccccc2)C1c1cccc([N+](=O)[O-])c1", "note": "(stereo unspecified)", "outcome": "inactive"},
      {"smiles": "CN(C)CC/C=C1\\c2ccccc2COc2ccccc21", "outcome": "inactive"},
      {"smiles": "OCCOCCN1CCN(C(c2ccccc2)c2ccc(Cl)cc2)CC1", "note": "(stereo unspecified)", "activity change, negative = cytotoxicity": 2.04},
      {"smiles": "CN1CCN(C2=Nc3ccccc3Oc3ccc(Cl)cc32)CC1", "outcome": "inactive"},
      {"smiles": "Nc1ncn([C@@H]2O[C@H](CO)[C@@H](O)[C@H]2O)c(=O)n1", "activity change, negative = cytotoxicity": -11.7},
      {"smiles": "CC[C@H](C)C(=O)O[C@H]1C[C@@H](C)C=C2C=C[C@H](C)[C@H](CC[C@@H]3C[C@@H](O)CC(=O)O3)[C@H]21", "Potency": "14.1 µM (active)"},
      {"smiles": "CC/C(=C(\\c1ccccc1)c1ccc(OCCN(C)C)cc1)c1ccccc1", "outcome": "inactive"},
      {"smiles": "CN1CCN(C(c2ccccc2)c2ccccc2)CC1", "outcome": "inactive"},
      {"smiles": "Fc1ccc([C@@H]2CCNC[C@H]2COc2ccc3c(c2)OCO3)cc1", "activity change, negative = cytotoxicity": 3.25},
      {"smiles": "C[C@@H](O[C@H]1OCCN(Cc2n[nH]c(=O)[nH]2)[C@H]1c1ccc(F)cc1)c1cc(C(F)(F)F)cc(C(F)(F)F)c1", "outcome": "inactive"},
      {"smiles": "C=C[C@H]1CN2CC[C@H]1C[C@@H]2[C@@H](O)c1ccnc2ccc(OC)cc12", "outcome": "inactive"},
      {"smiles": "CC(C)NC[C@@H](O)COc1ccc(CC(N)=O)cc1", "activity change, negative = cytotoxicity": -0.306},
      {"smiles": "C[C@H]1c2cccc(O)c2C(O)=C2C(=O)[C@]3(O)C(O)=C(C(N)=O)C(=O)[C@@H](N(C)C)[C@@H]3[C@@H](O)[C@@H]21", "outcome": "inactive"},
      {"smiles": "O=C1Nc2ccc(Cl)cc2[C@@](C#CC2CC2)(C(F)(F)F)O1", "activity change, negative = cytotoxicity": -8.11},
      {"smiles": "CCCN(CCc1cccs1)[C@H]1CCc2c(O)cccc2C1", "activity change, negative = cytotoxicity": -14},
      {"smiles": "CN(C/C=C/C#CC(C)(C)C)Cc1cccc2ccccc12", "outcome": "inactive"},
      {"smiles": "Cc1ccc(O)c([C@H](CCN(C(C)C)C(C)C)c2ccccc2)c1", "outcome": "inactive"},
      {"smiles": "C#C[C@]1(O)CC[C@H]2[C@@H]3CCC4=Cc5oncc5C[C@]4(C)[C@H]3CC[C@@]21C", "outcome": "inactive"},
      {"smiles": "CC(CN(C)C)CN1c2ccccc2CCc2ccccc21", "note": "(stereo unspecified)", "activity change, negative = cytotoxicity": 4.98},
      {"smiles": "CCCCc1oc2ccccc2c1C(=O)c1cc(I)c(OCCN(CC)CC)c(I)c1", "outcome": "inactive"},
      {"smiles": "COc1ccc2nc(S(=O)Cc3ncc(C)c(OC)c3C)[nH]c2c1", "note": "(stereo unspecified)", "activity change, negative = cytotoxicity": 1.41},
      {"smiles": "CCN(CC)CCOC(=O)C1(C2CCCCC2)CCCCC1", "outcome": "inactive"},
      {"smiles": "COc1cc2c(cc1OC)C(=O)C(CC1CCN(Cc3ccccc3)CC1)C2", "note": "(stereo unspecified)", "activity change, negative = cytotoxicity": 4.72},
      {"smiles": "OCCN(CCO)c1nc(N2CCCCC2)c2nc(N(CCO)CCO)nc(N3CCCCC3)c2n1", "outcome": "inactive"},
      {"smiles": "CCc1ccc(CCOc2ccc(CC3SC(=O)NC3=O)cc2)nc1", "note": "(stereo unspecified)", "activity change, negative = cytotoxicity": 4.28},
      {"smiles": "C#Cc1cccc(Nc2ncnc3cc(OCCOC)c(OCCOC)cc23)c1", "activity change, negative = cytotoxicity": -23.1}
    ]}
  ]
}
